Source: PubChem
aSyn 5UTR inh – MLPCN primary screen, SNCA 5' untranslated region. alpha-synuclein 5'UTR reporter, inhibitor activity. inhibition, % (tested at 7.5 µM). hit rate 0.82% among 300,000; in the data active means inhibition above about 60%; inconclusive means no clear call, values can overlap the other calls;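 further: H4 neuroglioblastoma cells stably carrying SNCA 5'UTR luciferase fusion; 0% = DMSO wells and 100% = positive control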
KLF5 inhibitor – KLF5 expression inhibitors, primary screen, DLD-1 cells, luminescence | DLD-1 KLF5 promoter-luciferase reporter | inhibition, % at 5 µM | hit rate 0.23% among 290,000;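 active means inhibition above a per-plate limit of that plate's mean compound inhibition plus 3 SD, cut at about 60% in these data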;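 further: 0% = DMSO wells and 100% = LY294002 at 200 µM; higher means less KLF5 promoter-driven luciferase light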
Ba/F3 V617F tox – reduced viability of JAK2V617F-dependent Ba/F3 cells, primary screen, JAK2V617F inhibitor project, cell-based, Ba/F3 EpoR-JAK2V617F, luminescence. ATP luminescence. inhibition, % at 5.6 µM. hit rate 1.1% among 220,000. AID 1446, 2008;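 active means inhibition above the campaign mean plus 3 SD over all tested compounds, cut at about 24% in these data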;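 further: cytokine-independent growth of Ba/F3 cells driven by EpoR plus mutant JAK2; 0% = DMSO-treated cells and 100% = JAK inhibitor I control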
IEC-6 cytotox – cytotoxicity in IEC-6 intestinal epithelial cells, primary screen, cytotoxicity control for KLF5 inhibitor project, cell-based, luminescence; IEC-6 cytotoxicity, luminescence viability; inhibition, % at 5 µM; hit rate 0.78% among 290,000; AID 1825, 2009; in the data active means inhibition above about 22%;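 further: 0% = plate median of test compound wells and 100% = cytotoxic reference compound wells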
APP transl inh – inhibitors of APP translation via 5'UTR reporter, primary screen, APP 5'UTR luciferase, SH-SY5Y cells; SH-SY5Y APP 5'UTR-luciferase reporter, luminescence; inhibition, % at 2 µM; hit rate 0.82% among 190,000;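 active means inhibition above a set limit, derived from the sample mean plus 3 SD, cut at about 45% in these data; inconclusive means one replicate passes the limit while the other fails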
BaF3 tox – parental Ba/F3 cell viability inhibition, counter-screen for JAK2V617F inhibitor project, murine pro-B, CellTiter-Glo luminescence | CellTiter-Glo ATP luminescence | inhibition, % at 5.6 µM | hit rate 1.1% among 220,000;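 active means inhibition above a per-campaign cutoff, the mean inhibition of all tested compounds plus 3 SD, cut at about 27% in these data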;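 further: 0% = DMSO wells and 100% = JAK Inhibitor I control wells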
* hit, by the source's call. Most compounds without a hit are left out; they make up all but 2.2% or so of the library.

What do the screens show for `CCOc1ccc(S(=O)(=O)Nc2ccc(C(=O)N3CCCC3)cc2)cc1C(N)=O`?
aSyn 5UTR inh: 13; KLF5 inhibitor: 12; IEC-6 cytotox: 2

What do the screens show for `CC(C)N1CCc2c(sc(NC(=O)CN3C(=O)c4ccccc4C3=O)c2C(N)=O)C1`?
aSyn 5UTR inh: 12; KLF5 inhibitor: -25; Ba/F3 V617F tox: -1; IEC-6 cytotox: -1; APP transl inh: -10; BaF3 tox: 6

What do the screens show for `NC(=O)C1CCN(CC(O)COc2ccc(-c3ccccc3)cc2)CC1` (stereo not given)?
aSyn 5UTR inh: 14; KLF5 inhibitor: -27; IEC-6 cytotox: 1

How did CCOc1ccc(-n2c(C)cc(/C=N/N(C)C)c2C)cc1 do in these assays?
aSyn 5UTR inh: 0; KLF5 inhibitor: -5; Ba/F3 V617F tox: 10; IEC-6 cytotox: 2; APP transl inh: -18; BaF3 tox: 37*

How did Clc1ccccc1OCc1nnc(-c2ccccc2Br)o1 do in these assays?
aSyn 5UTR inh: -173; KLF5 inhibitor: -119; Ba/F3 V617F tox: 2; IEC-6 cytotox: 1; APP transl inh: -95; BaF3 tox: 6

Results for COc1ccc(C2c3ccc4ccccc4c3Oc3ncn(CCCN(C)C)c(=N)c32)cc1 (stereo not given) ?
aSyn 5UTR inh: 90*; KLF5 inhibitor: -14; IEC-6 cytotox: 5

What do the screens show for `CC1=CC(C)(C)N2C(=O)C3(N=C(N)NC(Nc4ccccc4)=N3)c3cc(C)cc1c32` (stereo not given)?
aSyn 5UTR inh: -21; KLF5 inhibitor: -8; Ba/F3 V617F tox: 44*; IEC-6 cytotox: 14; APP transl inh: -10; BaF3 tox: 42*

Results for O=C(N/N=C\c1ccc(Cl)s1)C1COc2ccccc2O1 (stereo not given) ?
aSyn 5UTR inh: -67; KLF5 inhibitor: -7; Ba/F3 V617F tox: 1; IEC-6 cytotox: 3; BaF3 tox: -3

How did CCOc1ncccc1C(=O)OCc1ccc(C(=O)OC)cc1 do in these assays?
aSyn 5UTR inh: -126; KLF5 inhibitor: -38; Ba/F3 V617F tox: -2; IEC-6 cytotox: 2; APP transl inh: 10; BaF3 tox: 2

Results for Fc1ccccc1Nc1nc2ccccc2o1 ?
aSyn 5UTR inh: -42; KLF5 inhibitor: -49; IEC-6 cytotox: 2

How did O=C(c1ccc(F)cc1)N(C(=O)c1ccc(F)cc1)c1ncccn1 do in these assays?
aSyn 5UTR inh: 8; KLF5 inhibitor: -32; Ba/F3 V617F tox: -2; IEC-6 cytotox: -1; APP transl inh: 71*; BaF3 tox: 2

What do the screens show for `COc1ccc(OC)c(NC(=O)c2cnc3ccccn3c2=O)c1`?
KLF5 inhibitor: -24; Ba/F3 V617F tox: 2; IEC-6 cytotox: 7; APP transl inh: -2; BaF3 tox: 9

What do the screens show for `O=C(Nc1ccc(F)cc1F)Nc1ccc(F)cc1F`?
aSyn 5UTR inh: -87; KLF5 inhibitor: -69; Ba/F3 V617F tox: 18; IEC-6 cytotox: -1; APP transl inh: -45; BaF3 tox: 56*

Results for Cc1ccc(C(=O)C[n+]2cccc3cc(C)ccc32)cc1 ?
aSyn 5UTR inh: 1; KLF5 inhibitor: -11; Ba/F3 V617F tox: 5; IEC-6 cytotox: 2; APP transl inh: 10; BaF3 tox: 70*

Results for CSCCC(NC(=O)c1ccccc1)C(=O)N1CC=C(c2ccccc2)CC1 (stereo not given) ?
aSyn 5UTR inh: 6; KLF5 inhibitor: -25; IEC-6 cytotox: 2

Results for CCN(c1ccc(NC(=O)c2cccc(S(=O)(=O)N3CCN(C)CC3)c2)cc1)C(C)C ?
aSyn 5UTR inh: -8; KLF5 inhibitor: -37; IEC-6 cytotox: -2

Results for O=C(O)c1ccc(N/N=C/c2ccc(OC(=O)c3cccc(Cl)c3)cc2)cc1 ?
aSyn 5UTR inh: 76*; KLF5 inhibitor: -15; Ba/F3 V617F tox: -1; IEC-6 cytotox: -2; BaF3 tox: 0

What do the screens show for `NC(=S)NNC(=O)c1cccc(Cl)c1`?
aSyn 5UTR inh: -1; KLF5 inhibitor: -17; Ba/F3 V617F tox: 0; IEC-6 cytotox: 0; BaF3 tox: -1

How did Cc1ccccc1COC(=O)c1cc([N+](=O)[O-])ccc1N1CCOCC1 do in these assays?
aSyn 5UTR inh: 10; KLF5 inhibitor: -1; IEC-6 cytotox: 0

What do the screens show for `Nc1ccn(Cc2cccc(F)c2)n1`?
aSyn 5UTR inh: 7; KLF5 inhibitor: -28; Ba/F3 V617F tox: 0; IEC-6 cytotox: 3; APP transl inh: 0; BaF3 tox: 1

How did COc1ccc(OCCCC(=O)OCC(=O)NNC(=O)c2ccc([N+](=O)[O-])cc2)cc1 do in these assays?
aSyn 5UTR inh: -5

How did COc1ccc(Cl)cc1NS(=O)(=O)c1cccc(C(=O)NCCCN2CCCC2=O)c1 do in these assays?
aSyn 5UTR inh: -4; KLF5 inhibitor: -21; IEC-6 cytotox: 1

How did CCC(=O)Nc1ccc(NC(=S)Nc2ccccc2)cc1 do in these assays?
aSyn 5UTR inh: -10; KLF5 inhibitor: -18; Ba/F3 V617F tox: -2; IEC-6 cytotox: -2; APP transl inh: -11; BaF3 tox: 58*

Results for CC(C)(C)c1cc(C(c2cccnc2)N2CCN(CCO)CC2)cc(C(C)(C)C)c1O (stereo not given) ?
aSyn 5UTR inh: -8; KLF5 inhibitor: 0; Ba/F3 V617F tox: -2; IEC-6 cytotox: -3; APP transl inh: 59*; BaF3 tox: 3

What do the screens show for `CC1C/C(=C\c2cccnc2)C(=O)/C(=C/c2cccnc2)C1` (stereo not given)?
KLF5 inhibitor: 20; Ba/F3 V617F tox: 7; IEC-6 cytotox: 14; APP transl inh: 96*; BaF3 tox: -5

What do the screens show for `CCC1Oc2ccc(C)cc2N(CC(=O)NCc2ccco2)C1=O` (stereo not given)?
aSyn 5UTR inh: -17; KLF5 inhibitor: -26; Ba/F3 V617F tox: 1; IEC-6 cytotox: -1; APP transl inh: 4; BaF3 tox: 90*

How did Cc1ccc(OCC(=O)Nc2ccc3c(c2)nc(CCN2CCN(C)CC2)n3C)cc1 do in these assays?
aSyn 5UTR inh: 105*; KLF5 inhibitor: -8; Ba/F3 V617F tox: 0; IEC-6 cytotox: -1; BaF3 tox: 2

How did C/C(=N/Nc1ccc([N+](=O)[O-])cc1)c1ccc(C)cc1C do in these assays?
aSyn 5UTR inh: -89; KLF5 inhibitor: -58; Ba/F3 V617F tox: 2; IEC-6 cytotox: 5; APP transl inh: -17; BaF3 tox: 10

What do the screens show for `Cn1cnc([N+](=O)[O-])c1NC(C)(C)C`?
aSyn 5UTR inh: 31; KLF5 inhibitor: -34; Ba/F3 V617F tox: 2; IEC-6 cytotox: -1; APP transl inh: -1; BaF3 tox: 9
